# Rows were chosen to be rich in hits. Some 19% of all compounds tested hit in one or more screens of this group.
# Cycloheximide cs: counter-screen hit for Shiga toxin inhibitors, cycloheximide; cell reporter, cycloheximide protein synthesis inhibition counterscreen; max response, %; 12% of 300,000 active; in the data active = max response mostly above about 13%, no sharp cut-off; inactive = mostly below about 14%; also: read at 38.3 µM for the half of the compounds with a filed dose; 0% is about no effect
# AMA1 RON2 block: inhibitors of Plasmodium falciparum AMA1-RON2 interaction; 0.2% of 360,000 active; AID 720542; AlphaScreen AMA1-biotinylated RON2 peptide binding; Potency, µM (titrated, usually from 58.2 µM), for the others: at the top dose activity change, negative = inhibition, most hits filed as inhibitors;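 also: potency is read from the fitted curve at half-maximal effect; 0% = vehicle wells and -100% = peptide control; nearly all actives have a fitted effect of over 45% in size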
#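 AMA1 (3D7) with his tag at 25 nM final met compounds first, then biotinylated RON2 peptide at 25 nM; detection used donor plus acceptor beads, 10 µg/mL apiece, read by AlphaScreen after 30 min at room temperature.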
# Shiga inhibitor: Shiga toxin inhibition. Vero cells, Shiga toxin protein synthesis inhibition reporter. inhibition, % at 38.7 µM. 9.2% of 290,000 active. AID 2315; in the data active = inhibition mostly above about 28%, no sharp cut-off; inactive = mostly below about 43%; also: 0% is about no effect
# Pf growth 48h: inhibits P. falciparum growth in the first generation, 48 h; P. falciparum luciferase growth in erythrocytes, 48 h; Potency, µM (top dose mostly 28.7 µM), for the others: top-dose activity change, negative = inhibition, most hits filed as inhibitors; 5.9% of 310,000 active; AID 504832; also: potency is read from the fitted curve at half-maximal effect; % is scaled to controls: 0 for no effect and ±100 for the full control effect
#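 A one-generation exposure of luciferase-tagged malaria parasites in RPMI 1640/Albumax erythrocyte culture, 37 C and 5% CO2. Inhibition is inferred from decreased luminescence after adding detection reagent.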
# Pf growth 96h: P. falciparum growth inhibition at 96 hour, primary screen for plastid delayed-death inhibitors | P. falciparum luciferase reporter growth, 96 h | Potency, µM (titrated, usually from 28.7 µM), for inactives: at the top dose activity change, negative = inhibition, usual class: inhibitors | 6.9% of 320,000 active | AID 504834; also: potency is read from the fitted curve at half-maximal effect; % is scaled to controls: 0 for no effect and ±100 for the full control effect
#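 P. falciparum expressing integrated firefly luciferase, in erythrocytes at 2% hematocrit, 0.05% parasitemia, incubated with compounds 96 h at 37 C, 5% CO2. Growth inhibition read as loss of luminescence; two-generation exposure targets delayed-death apicoplast inhibitors.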
# SARS PLP yeast: SARS-CoV PLP inhibition in yeast; S. cerevisiae expressing SARS-CoV PLpro, growth rescue; Potency, µM (top dose mostly 32.9 µM), for the others: at the top dose activity, positive = growth rescue, hits mostly activators; 0.19% of 330,000 active; calls by dose curve; also: potency is read from the fitted curve at half-maximal effect; 0% is about no effect; nearly all actives have a fitted effect of over 55% in size
# Starred values were filed as active, the others as inactive; i = inactive; ? = inconclusive; nt = not tested or not shown; [ ] = another dose, or the depositor's remark. Unless noted, calls follow the shape of the dose curve; as a rule, active = well fitted curve in the direction sought with a large enough effect; inconclusive = small, poorly fitted or top-dose-only effect, or another doubt; inactive = no such curve, though single readings can be large; an effect the other way counts as inactive or inconclusive.
SMILES,Cycloheximide cs,AMA1 RON2 block,Shiga inhibitor,Pf growth 48h,Pf growth 96h,SARS PLP yeast
COc1cc2c(cc1OC)C(C(=O)NCc1cccnc1)C(c1cccnc1)N(C)C2=O (stereo not drawn),-2.7,-8.7%,-21.0,3.6%,3.6%,6.8%
CN(C)S(=O)(=O)c1cc(NC(=O)CNCc2ccc(F)cc2)ccc1Cl,23.3,-1.5%,29.3,-28.0%,-23.3%,0.3%
Clc1cccc(OCCn2ccnc2)c1,-0.6,0.7%,-2.5,-2.7%,i,2.5%
OC(CN(Cc1ccccc1)Cc1ccccc1)c1ccccc1 (stereo not drawn),nt,9.0%,nt,nt,nt,nt
CC(C)CNC(=S)N1CCN(C(c2ccccc2)c2ccccc2)CC1,-5.2,-21.6%,7.7,?,2.08µM*,-8.2%
COc1ccc(S(=O)(=O)/N=C2\C=C(Nc3ccc(O)cc3)C(=O)c3ccccc32)cc1,10.4,17.8µM*,13.1,0.928µM*,17.8%,-1.4%
CCn1cnc2sc(-c3ccccc3)cc2c1=O,29.4*,11.4%,112.0*,207.0%,nt,-10.7%
O=c1c2cc(-c3ccccc3)sc2ncn1-n1cccc1,39.3*,1.8%,79.4*,108.7%,nt,1.8%
CCC(C)(C(=O)NC1CCCC1)N(C(=O)c1ccccn1)c1ccccc1 (stereo not drawn),9.4,3.3%,-7.3,-8.7%,0.3%,-4.6%
CN1C(C)(C)CC(O)(C(=O)O)CC1(C)C,nt,3.8%,nt,nt,nt,nt
CCOc1ccccc1C(=O)N1CCN(c2ccc(C(F)(F)F)cn2)CC1,-2.1,3.3%,-7.6,13.4%,-9.0%,-0.2%
CC(=O)Nc1ccccc1C(=O)OCc1ccc(C(=O)c2ccccc2)cc1,24.4*,14.5%,35.8,31.1%,76.6%,-1.8%
COc1ccc(CNC(=O)CN2C(=O)CSc3ccc(S(=O)(=O)N4CCCCC4)cc32)cc1,9.8,-4.8%,-3.8,?,11.4%,-4.9%
C/C=C(/C(=C/C)c1ccc(O)cc1)c1ccc(O)cc1,-2.2,10.0%,-12.9,-23.0%,?,-46.0%
Cc1cccc(Cc2nnc(CCC(=O)NCc3ccncc3C)o2)c1,31.3*,1.0%,34.7,?,?,0.0%
COc1ccc(-n2nnnc2/C=C/Nc2cc(C(F)(F)F)ccc2OC)cc1,1.0,4.7%,-4.2,?,?,-0.7%
O=C(COc1ccc(C2SCCS2)cc1)NNC(=O)C(Cl)Cl,22.2*,73.0%,47.8,39.2%,72.5%,3.9%
CCOC(=O)C1(CC2CC2)CCN(Cc2cnc(-c3ccccc3C)nc2)CC1,6.0,3.9%,5.7,13.1µM*,?,-0.5%
COc1ccccc1-c1coc2c(CN3CCC(C)CC3)c(O)ccc2c1=O,6.9,28.8%,26.8,11.7µM*,?,1.3%
CCOC(=O)c1cn2c(C)cccc2n1,9.2,34.6%,21.8,22.8%,1.5%,2.1%
CC(=O)Cn1cnc2sc(-c3ccccc3)cc2c1=O,38.6*,-3.4%,35.5*,nt,167.2%,-10.6%
CCC(C)C(NC(=O)C(Cc1ccc(O)cc1)NC(=O)OCc1ccccc1)C(=O)OC (stereo not drawn),nt,-5.4%,nt,nt,nt,nt
Cc1cc(/C=C(\C#N)C(=O)OCC(=O)N(C)c2c(N)n(Cc3ccccc3)c(=O)[nH]c2=O)c(C)n1CC(C)C,nt,-6.6%,nt,nt,nt,nt
COC(=O)[C@H](Cc1ccccc1)NC(=O)CC[C@H]1O[C@@H](n2ccc(=O)[nH]c2=O)[C@H](O)[C@@H]1O,nt,-0.5%,nt,nt,nt,nt
Cc1ccccc1NCCC(=O)Nc1ccc(F)cc1,16.3*,-2.1%,37.6,23.9%,47.8%,1.8%
Cc1cc(C)n2cc(COc3ccc4ccccc4c3)nc2n1,52.7*,25.9%,66.4*,275.1%,193.3%,9.9%
CCSc1cc(C)nc2c(-c3ccccc3)cnn12,52.5*,-1.7%,69.2*,406.3%,120.6%,-0.7%
O=C(O)CC1(CC(=O)Nc2ccc(F)c(Cl)c2)CCCCC1,0.9,-14.9%,-13.5,2.0%,13.4%,-1.3%
Cc1ccc(C2(C(F)(F)F)N=C3Sc4cc(C)ccc4N3C(=O)N2)cc1 (stereo not drawn),6.8,nt,-1.8,101.1%,?,-9.3%

# Compound activity as filed in PubChem.
